Assay results: PubChem BioAssay (NCI)
Compounds without any hit were thinned out: in the full panel of roughly 83,000, 20% have a hit.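 Treatment: one concentration, 48 hours, 96-well format. Scoring: percent growth, with anything below 10 considered active.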 Unmarked numbers belong to inactive results. Active and inactive are the calls of the source.

Tests used:
Assay in all cases: NCI-60 one-dose screen, 48 h (100 = growth as untreated, 0 = no growth, -100 = all killed)
Conditions in all cases: 10 µM unless noted
SK-MEL-2 melanoma = tested on: SK-MEL-2 melanoma
EKVX NSCLC = tested on: EKVX NSCLC
SN12C renal = tested on: SN12C renal
UO-31 renal = tested on: UO-31 renal
TK-10 renal = tested on: TK-10 renal
CAKI-1 renal = tested on: CAKI-1 renal
A498 renal = tested on: A498 renal
CCRF-CEM leukemia = tested on: CCRF-CEM leukemia
MOLT-4 leukemia = tested on: MOLT-4 leukemia
SR leukemia = tested on: SR leukemia
RPMI-8226 leukemia = tested on: RPMI-8226 leukemia
OVCAR-8 ovarian = tested on: OVCAR-8 ovarian
OVCAR-4 ovarian = tested on: OVCAR-4 ovarian
SK-OV-3 ovarian = tested on: SK-OV-3 ovarian
IGROV1 ovarian = tested on: IGROV1 ovarian
OVCAR-3 ovarian = tested on: OVCAR-3 ovarian
HS 578T breast = tested on: HS 578T breast
NCI/ADR-RES ovarian = tested on: NCI/ADR-RES ovarian
ACHN renal = tested on: ACHN renal
OVCAR-5 ovarian = tested on: OVCAR-5 ovarian

| Structure (SMILES) | growth (SK-MEL-2 melanoma) | growth (EKVX NSCLC) | growth (SN12C renal) | growth (UO-31 renal) | growth (TK-10 renal) | growth (CAKI-1 renal) | growth (A498 renal) | growth (CCRF-CEM leukemia) | growth (MOLT-4 leukemia) | growth (SR leukemia) | growth (RPMI-8226 leukemia) | growth (OVCAR-8 ovarian) | growth (OVCAR-4 ovarian) | growth (SK-OV-3 ovarian) | growth (IGROV1 ovarian) | growth (OVCAR-3 ovarian) | growth (HS 578T breast) | growth (NCI/ADR-RES ovarian) | growth (ACHN renal) | growth (OVCAR-5 ovarian) |
| --- | --- | --- | --- | --- | --- | --- | --- | --- | --- | --- | --- | --- | --- | --- | --- | --- | --- | --- | --- | --- |
| COc1ccc(CNCCCN2C(=O)c3ccc4c5c(ccc(c35)C2=O)C(=O)N(CCCNCCCCNCCCN)C4=O)c(OC)c1OC | -36.5% (active) | 48.7% | -54.6% (active) | 51.4% | 25.7% | 56.1% | 80% | 16.5% | 14.4% | 6.04% (active) | 39.7% | 4.39% (active) | -48.3% (active) | 51.7% | -4.4% (active) | 3.29% (active) | 73.1% |  |  |  |
| CN(C)CCN1C(=O)c2ccc3c4c(ccc(c24)C1=O)C(=O)N(CCN=C=S)C3=O | -75% (active) | -95.2% (active) | -89.5% (active) | -95.4% (active) | -95.3% (active) | -80% (active) | -97.8% (active) | -50.6% (active) | -52.2% (active) | -39.7% (active) | -45% (active) | -88.7% (active) | -94.3% (active) | -97% (active) | -64.3% (active) | -96.5% (active) | -6.37% (active) | -57.3% (active) |  |  |
| COc1ccc2c(c1)cn1c3ccc(OC)cc3[nH]c(=O)c21 | -50.3% (active) | 48.5% | -11.8% (active) | -74.8% (active) | -89.6% (active) |  | 41.2% | -64.8% (active) | -41.6% (active) |  | -37.8% (active) | -47.4% (active) | 40.4% | 22.5% | -54% (active) |  |  | -2.47% (active) | -98.3% (active) | 21.3% |
| CO[C@H]1NC(=O)N(S(=O)(=O)c2ccc(Cl)cc2)[C@@H]1OC | 113% | 101% | 102% | 88% | 103% |  | 112% |  | 102% | 93.9% | 96.1% | 106% | 108% | 102% | 124% | 108% | 100% | 110% | 105% | 111% |
| C=C1CCC2C3(C)COC(c4ccccc4)OC3CCC2(C)C1/C=C/C1=CCOC1=O (stereo not drawn) | 51.3% | 96.1% | 24% | 52.6% | 61.3% |  | 106% | -46.7% (active) | 45.5% |  | -36.8% (active) | 32.9% | 50% | 72.4% | 30.6% |  |  | 26.2% | 71.3% | 78.7% |
| C=C[C@@H]1C[C@H](O)Cc2ccccc2N1 | 123% | 107% | 103% | 99.5% | 95.5% |  | 99.9% | -30.7% (active) |  |  | 89.9% | 103% |  | 114% | 124% | 125% | 104% | 106% | 107% | 106% |
| COc1cc(C2C3=C(COC3=O)Nc3cc4c(cc32)OCO4)cc2c1OCO2 (stereo not drawn) | 41.6% | 44.6% | 23.4% | 51% | 55% | 44.1% | 21.3% | 8.12% (active) | 12.1% | -0.432% (active) | 21.9% | 14.3% | 51.9% | 12.8% | 23.6% | -45.3% (active) | 14.6% | 9.84% (active) |  |  |
| COc1ccc(C(=O)c2cc(OC)c3c(c2)OCO3)cc1O | 71.7% | 58.4% | 31.4% | 46.6% | 66% | 55.5% | 61.9% | 16.5% | 17.8% | 9.89% (active) | 24.7% | 17.8% | 37.7% | 8.88% (active) | 27.9% | -41.7% (active) | 12.2% | 2.68% (active) |  |  |
| Cc1[nH]c2ccc(F)cc2c1CCNC(=O)C1CCN(C(=O)c2ccccc2)CC1 | 98.9% [25 µM] | 77.9% [25 µM] | 94.5% [25 µM] | 67.6% [25 µM] | 91.1% [25 µM] |  | 56.2% [25 µM] |  | 88% [25 µM] | 97.3% [25 µM] | 10% [25 µM] | 93.3% [25 µM] | 78.6% [25 µM] |  | 82.5% [25 µM] | 98.2% [25 µM] | 87.7% [25 µM] | 95.5% [25 µM] | 97% [25 µM] | 95.1% [25 µM] |
| Cc1ccc(-c2cc3nc(C(Cl)Cl)nc(-c4cccnc4)n3n2)cc1 | 77.8% | -2.59% (active) | 55.1% | 35.9% | 6.78% (active) |  | 37.3% |  | 27.8% | 14.6% | 16.5% | 22.7% | 9.57% (active) |  | 33.6% | -40.7% (active) | 28.3% | -3.44% (active) | 1.65% (active) | 24.2% |
| O=C1/C(=C/c2ccccc2)Oc2ccc(O)c(I)c21 | 95.3% | 50.8% | 85.7% | 58.5% | 181% |  |  | 94.7% | 95.6% | 98.2% | 95.4% | 96.7% | 95.4% | 99.6% | 68.3% | 101% | 80.8% |  | 103% | 108% |
| COc1cc(Cn2cc3c(c2)-c2oncc2CC3)cc(OC)c1OC | 23.7% | 40.6% | 30.2% | 27.5% | 53.3% | 20.8% | -1.56% (active) | 17.3% | 17.6% | 11.3% | 22.8% | 16.6% | 48% | -5.27% (active) | 1.48% (active) | -40.5% (active) | 7.08% (active) | -13.9% (active) |  | 41.2% |
| COc1ccc(-c2nc(/C=C3/C(=O)Nc4ccc(F)cc43)c3ccccn23)cc1 | 112% | 123% | 106% | 97% | 116% |  |  | 93.9% | 91.8% | 79.1% | 93.3% | 98.5% | 101% | 117% | 87.4% | 114% | 118% | 111% | 96.5% | 133% |
| COc1ccccc1CNCCCN1C(=O)c2ccc3c4c(ccc(c24)C1=O)C(=O)N(CCCNCCCCNCCCN)C3=O | -54.6% (active) | -41% (active) | -32.8% (active) | -1.99% (active) | -10.1% (active) | 7.3% (active) | -58.1% (active) | -19.1% (active) | -28.4% (active) | -27.1% (active) | -9.27% (active) |  | -73.8% (active) | 9.93% (active) | -2.75% (active) | -96.8% (active) | -25.1% (active) | 4.5% (active) |  |  |
| C=C(C)[C@@H]1C[C@@H]2Cc3cc(Cl)ccc3N1O2 | 130% | 84.7% | 102% | 100% | 129% |  | 96.3% | -70.8% (active) |  | 90.5% | 83.2% | 108% | 89.4% | 108% | 120% | 116% | 95.9% | 100% | 99% | 83.5% |
| Clc1cc(Cl)c2nc(-c3ccc(-c4ccc(/C=N/NC5=NCCN5)cc4)s3)cn2c1 | 106% | 80.8% | 92.5% | 72% | 110% |  | 38% |  | 73% | 11.2% | 37.6% | 97.9% | 85.6% |  | 84.3% | 97.9% | 86.6% | 97.7% | 105% | 104% |
| O=C1C(Cl)=C(Nc2ccccn2)C(=O)c2ccccc21 | 88.2% | 98.1% | 5.54% (active) | 12.6% |  | 53.1% | 100% | 56.4% | 62.8% | 81.4% | 56.5% | 29.5% | 30.2% | 108% | 34.4% | 26.9% | -9.73% (active) | 34.9% | 17% | 115% |
| O=C(CSc1nc2ccccc2[nH]1)Nc1ccc(-c2nc3ccccc3s2)c(Cl)c1 | 51.2% | 27.1% | 35.1% | 8.16% (active) | 30.1% | 26.9% | 71.8% |  | 81.3% |  | 28.9% | -9.6% (active) | -39.8% (active) | 12.4% | -52.3% (active) | -17.2% (active) | 65.2% | 9.5% (active) |  | 20.4% |
